Composite z-score data for nine molecules are collected here from PubChem BioAssay.

The test in a line: compounds binding Alexa647 anti-His antibody – biochemical, small-molecule microarray, 635 nm fluorescence, artefact control for SMM control protein annotation, primary screen (AID 1128).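 Further: score merges feature fluorescence with signal-to-noise for each printed compound spot.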 As to conditions: higher = more signal.
Consider `N#Cc1ccc(NN2C(C(O)C3CC=CCC3)C=CC3C(=O)N(c4ccccc4)C(=O)C32)cc1` (centres undefined), for which the composite z-score was found to be 0.118.
Then `CC(C)C[C@@H]1NC(=O)[C@@]23C(=O)N[C@@H](Cc4ccccc4)C2[C@H](C)[C@@]2(C)O[C@H]2C3/C=C/C/C=C\CNC(=O)CNC1=O` (some centres undefined), with 0.256; and `COc1ccc([Si](C)(C)[C@H]2[C@H](CC(=O)N3CCC[C@H]3CO)O[C@@]3(C(=O)N(Cc4ccc(N5CCCCC5=O)cc4)c4ccccc43)[C@@H]2C)cc1`, with 0.952; and `C=CCC(OC(C)=O)[C@@H]1[C@@H](N(Cc2cccc3ccccc23)C(=O)Cc2ccc(OC)cc2)c2cc(OCCCO)ccc2N1C(=O)c1ccc2ccccc2c1` (some centres undefined), with -0.185.
With `NC(=O)NCC#Cc1ccc2c(c1)[C@]1(C(=O)N2)[C@H](c2ccc(OCCO)cc2)N2[C@H](c3ccccc3)[C@H](c3ccccc3)OC(=O)[C@H]2[C@@H]1C(=O)O` the figure was 1.21; with `O=C1O[C@H](c2ccccc2)[C@H](c2ccccc2)N2[C@H]1[C@@H](C(=O)N1CCN(c3ncccn3)CC1)[C@]1(C(=O)Nc3ccc(C#CCCO)cc31)[C@H]2c1ccc(O)cc1`, 0.144.
Then `C=C(CCCC)/C(=C/C[C@H](OC(=O)c1ccncc1)c1cccc(OCCO)c1)c1cnc2ccccc2c1`, with 0.13; and `O=C(N1CCOCC1)[C@@]1(Cc2ccccc2)COC(c2ccc(OCCCO)cc2)=N1`, with 2.69.
The molecule `C=CCC(OC(C)=O)[C@@H]1[C@@H](N(Cc2ccc(-c3cccc(C(F)(F)F)c3)o2)C(=O)c2ccc(-c3ccccc3)cc2)c2cc(OCCCO)ccc2N1C(=O)c1ccc2ccccc2c1` (some centres undefined) yielded a composite z-score of -0.191.
